Assay results from PubChem BioAssay (Tox21).
Records with an inconclusive call do not appear. Entries that show only a call come without a potency. Active and inactive are the calls of the source. Unless noted, calls follow the shape of the dose curve; as a rule, active = well fitted curve in the direction sought with a large enough effect in the repeat runs; inconclusive = weak or mixed curves; inactive = no such curve, though single readings can be large; an effect the other way counts as inactive or inconclusive.

Experiments:
[1] = qHTS assay to identify aromatase inhibitors - cell viability counter screen (AID 743084);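 also: cells stimulated with testosterone during compound exposure; nearly all actives have a fitted effect of over 55% in size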
[2] = molecular target: Aryl hydrocarbon receptor (Homo sapiens) (UniProt P35869); experiment: qHTS assay to identify small molecule that activate the aryl hydrocarbon receptor (AhR) signaling pathway (AID 743085); also: nearly all actives have a fitted effect of over 15% in size; also: potency is read from the fitted curve at half-maximal effect;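 as to activation: HG2L7.5c1 human HepG2 liver cells with stably integrated DRE-driven firefly reporter; series mostly up to about 70 µM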
Aryl hydrocarbon receptor (Homo sapiens), sequence (P35869 whole entry, looked up): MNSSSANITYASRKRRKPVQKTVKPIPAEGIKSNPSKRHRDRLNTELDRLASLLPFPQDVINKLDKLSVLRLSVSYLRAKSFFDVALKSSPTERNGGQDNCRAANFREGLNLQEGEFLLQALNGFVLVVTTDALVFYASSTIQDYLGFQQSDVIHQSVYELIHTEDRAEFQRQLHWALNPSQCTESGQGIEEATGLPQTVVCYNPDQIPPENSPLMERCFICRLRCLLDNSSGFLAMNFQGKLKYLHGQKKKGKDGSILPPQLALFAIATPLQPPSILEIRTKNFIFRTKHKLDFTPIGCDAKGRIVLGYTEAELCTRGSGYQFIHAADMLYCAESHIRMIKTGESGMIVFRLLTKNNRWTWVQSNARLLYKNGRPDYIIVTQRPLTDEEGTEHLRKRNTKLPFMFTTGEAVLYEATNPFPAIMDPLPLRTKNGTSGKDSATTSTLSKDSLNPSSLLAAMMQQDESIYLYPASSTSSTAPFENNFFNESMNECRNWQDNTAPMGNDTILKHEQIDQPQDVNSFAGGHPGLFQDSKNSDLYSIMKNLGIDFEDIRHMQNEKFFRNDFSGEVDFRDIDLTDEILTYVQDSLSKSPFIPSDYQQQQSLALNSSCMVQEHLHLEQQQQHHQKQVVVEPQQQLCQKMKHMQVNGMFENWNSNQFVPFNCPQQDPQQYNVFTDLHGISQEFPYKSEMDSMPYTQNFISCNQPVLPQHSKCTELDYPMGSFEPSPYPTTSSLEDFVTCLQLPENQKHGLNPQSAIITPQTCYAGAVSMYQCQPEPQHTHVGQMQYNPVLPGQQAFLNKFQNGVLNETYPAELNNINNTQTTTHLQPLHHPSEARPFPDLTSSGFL
How it was run: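 HepG2 cells stably carrying a 20-DRE firefly luciferase reporter (HG2L7.5c1) treated with compound for 24 hr at 37C. Luciferase read by ONE-Glo luminescence, with CellTiter-Fluor viability read first.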

[3] = qHTS assay to identify small molecule that activate the aryl hydrocarbon receptor (AhR) signaling pathway - cell viability counter screen (AID 743086);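 also: HepG2 liver cells carrying the AhR DRE luciferase reporter; series mostly up to about 70 µM; nearly all actives have a fitted effect of over 45% in size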
How it was run: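 HepG2-AhR-luc (HG2L7.5c1) cells, 4000/well, treated 24 h at 37 C with compound; viability measured as CellTiter-Fluor fluorescence after 30 min in the same wells as the luciferase read.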

[4] = molecular target: Peroxisome proliferator-activated receptor gamma (Homo sapiens) (UniProt P37231); experiment: qHTS assay to identify small molecule agonists of the peroxisome proliferator-activated receptor gamma (PPARg) signaling pathway (AID 743094; active = well fitted activation curve with a large enough effect in the signal ratio in the repeat runs, not every such curve was filed as active; the % refers to the signal ratio)
Peroxisome proliferator-activated receptor gamma (Homo sapiens), sequence (P37231 whole entry, looked up): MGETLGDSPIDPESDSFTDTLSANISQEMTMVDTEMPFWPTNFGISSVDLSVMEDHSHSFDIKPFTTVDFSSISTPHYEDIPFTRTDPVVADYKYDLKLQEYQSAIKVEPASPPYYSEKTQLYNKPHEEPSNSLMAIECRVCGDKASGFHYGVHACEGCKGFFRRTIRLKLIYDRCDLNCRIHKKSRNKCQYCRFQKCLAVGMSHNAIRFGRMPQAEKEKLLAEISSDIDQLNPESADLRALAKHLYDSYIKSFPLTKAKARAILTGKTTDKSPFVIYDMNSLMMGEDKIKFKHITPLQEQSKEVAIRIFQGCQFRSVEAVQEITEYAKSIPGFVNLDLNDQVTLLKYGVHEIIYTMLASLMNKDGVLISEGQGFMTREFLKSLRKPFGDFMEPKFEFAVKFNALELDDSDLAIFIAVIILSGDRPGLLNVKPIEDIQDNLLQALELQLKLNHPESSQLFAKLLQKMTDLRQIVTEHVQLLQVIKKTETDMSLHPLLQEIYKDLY
How it was run: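 GeneBLAzer PPARg UAS-bla HEK293H cells carrying a stably integrated beta-lactamase reporter were pre-incubated 5 h at 37C, then exposed to compounds in DMSO for 17 h at 37C; LiveBLAzer B/G FRET substrate was added for 1 h at room temperature and fluorescence read.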

[5] = molecular target: Peroxisome proliferator-activated receptor gamma (Homo sapiens) (UniProt P37231); experiment: qHTS assay to identify small molecule antagonists of the peroxisome proliferator-activated receptor gamma (PPARg) signaling pathway (AID 743191; calls by dose curve; also: series mostly up to about 63 µM; nearly all actives have a fitted effect of over 30% in size)
How it was run: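 GeneBLAzer PPARg UAS-bla HEK293H cells, 5 h post-plating, exposed to compounds 17 h at 37C. LiveBLAzer B/G FRET substrate added for 1 h at room temperature; beta-lactamase reporter read by fluorescence intensity.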

[6] = qHTS assay to identify small molecule antagonists of the peroxisome proliferator-activated receptor gamma (PPARg) signaling pathway - cell viability counter screen (AID 743194); also: nearly all actives have a fitted effect of over 55% in size
How it was run: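 Cytotoxicity counter screen in PPARg-bla HEK293H cells, same wells as reporter assay. Compounds plus 50 nM rosiglitazone (final) for 17 h at 37 C, then viability read by CellTiter-Glo luminescence.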

[7] = qHTS assay for small molecule agonists of the antioxidant response element (ARE) signaling pathway (AID 743202; active = well fitted activation curve with a large enough effect in the signal ratio in the repeat runs, not every such curve was filed as active; the % refers to the signal ratio)
How it was run: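 ARE-bla HepG2 cells (beta-lactamase reporter under the antioxidant response element), plated 5 hours, then exposed to compounds 16 hours at 37 C. LiveBLAzer B/G FRET substrate added for 2 hours at room temperature; fluorescence intensity read.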

[8] = qHTS assay for small molecule agonists of the antioxidant response element (ARE) signaling pathway - cell viability counter screen (AID 743203; calls by dose curve; also: nearly all actives have a fitted effect of over 55% in size)
How it was run: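 CellSensor ARE-bla HepG2 cells, 2,000 per well, rested 5 hrs at 37C/5% CO2, then exposed to compound in DMSO for 16 hrs; viability read as CellTiter-Glo luminescence after 30 min at room temperature, in the reporter wells.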

[9] = qHTS assay for small molecule activators of the heat shock response signaling pathway - cell viability counter screen (AID 743209); also: nearly all actives have a fitted effect of over 50% in size
How it was run: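 CellSensor HSE-bla HeLa cells, plated overnight at 37 C/5% CO2, were exposed to compounds in DMSO for 5 h at 37 C. Viability was then read in the same wells by CellTiter-Glo luminescence after 30 min at room temperature.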

[10] = qHTS assay for small molecule activators of the heat shock response signaling pathway (AID 743210; active = well fitted activation curve with a large enough effect in the signal ratio in the repeat runs, with a control signal flat, not every such curve was filed as active; the % refers to the signal ratio; also: series mostly up to about 63 µM)
How it was run: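 HSE-bla HeLa cells (beta-lactamase reporter under heat shock response elements), plated overnight, then exposed to compounds 5 h at 37 C; LiveBLAzer B/G FRET substrate added, 2.5 h at room temperature, fluorescence intensity read.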

[11] = qHTS assay to identify small molecule agonists of the peroxisome proliferator-activated receptor delta (PPARd) signaling pathway - cell viability counter screen (AID 743211); also: nearly all actives have a fitted effect of over 55% in size
How it was run: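 PPARd-bla HEK293H cells (3000/well) were pre-incubated 5 h at 37 C, then exposed to compound for 17 h at 37 C. After 2 h with LiveBLAzer substrate, CellTiter-Glo was added to the same wells; luminescence read after 30 min at room temperature.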

[12] = qHTS assay to identify small molecule antagonists of the peroxisome proliferator-activated receptor delta (PPARd) signaling pathway - cell viability counter screen (AID 743213); also: nearly all actives have a fitted effect of over 50% in size; also: potency is read from the fitted curve at half-maximal effect
How it was run: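 HEK293H PPARd UAS-bla cells, 5 h pre-incubation, compound + L165041 300 nM final, 17 h 37 C; B/G FRET substrate 2 h RT; then CellTiter-Glo 30 min RT, luminescence.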

[13] = molecular target: Bile acid receptor (Homo sapiens) (UniProt Q96RI1); experiment: qHTS assay to identify small molecule antagonists of the farnesoid-X-receptor (FXR) signaling pathway (AID 743217; active = well fitted inhibition curve with a large enough effect in the signal ratio in the repeat runs, not every such curve was filed as active; the % refers to the signal ratio)
Bile acid receptor (Homo sapiens), sequence (Q96RI1 whole entry, looked up): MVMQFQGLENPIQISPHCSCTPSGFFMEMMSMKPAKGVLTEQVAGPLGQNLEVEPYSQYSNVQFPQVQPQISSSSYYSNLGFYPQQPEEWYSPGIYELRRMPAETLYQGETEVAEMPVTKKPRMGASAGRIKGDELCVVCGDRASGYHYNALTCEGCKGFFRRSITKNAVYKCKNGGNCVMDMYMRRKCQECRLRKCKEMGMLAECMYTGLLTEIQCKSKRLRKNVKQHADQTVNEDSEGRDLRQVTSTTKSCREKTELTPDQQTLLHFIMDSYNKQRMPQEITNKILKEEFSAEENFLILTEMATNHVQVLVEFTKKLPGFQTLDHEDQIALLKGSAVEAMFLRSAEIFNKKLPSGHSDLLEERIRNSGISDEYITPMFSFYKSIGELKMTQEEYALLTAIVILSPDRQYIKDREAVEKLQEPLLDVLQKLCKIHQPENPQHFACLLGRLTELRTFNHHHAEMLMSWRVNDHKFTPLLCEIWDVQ
How it was run: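 FXR-UAS-bla HEK 293T cells pre-incubated 5 h at 37 °C, then exposed to compounds with chenodeoxycholic acid (50 uM final) for 16 h at 37 °C. Beta-lactamase reporter read by LiveBLAzer B/G FRET substrate fluorescence after 2 h at room temperature.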

[14] = qHTS assay to identify small molecule agonists of the farnesoid-X-receptor (FXR) signaling pathway - cell viability counter screen (AID 743218); also: nearly all actives have a fitted effect of over 45% in size
How it was run: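 FXR-UAS-bla HEK 293T cells, plated 5 h at 37 C, were exposed to compounds for 16 h at 37 C. CellTiter-Glo was then added to the same wells as the bla readout; luminescence read after 30 min at room temperature.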

[15] = molecular target: Bile acid receptor (Homo sapiens) (UniProt Q96RI1); experiment: qHTS assay to identify small molecule agonists of the farnesoid-X-receptor (FXR) signaling pathway (AID 743220; active = well fitted activation curve with a large enough effect in the signal ratio in the repeat runs, not every such curve was filed as active; the % refers to the signal ratio)
How it was run: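 Beta-lactamase reporter under UAS control in GeneBLAzer FXR HEK 293T cells (5000/well) measured with LiveBLAzer FRET substrate after 2 h at room temperature. Compound exposure lasted 16 h at 37C.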

[16] = qHTS assay to identify small molecule antagonists of the farnesoid-X-receptor (FXR) signaling pathway - cell viability counter screen (AID 743221; active = well fitted cell-killing curve with a large enough effect in the repeat runs, not every such curve was filed as active; also: nearly all actives have a fitted effect of over 50% in size)
How it was run: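 GeneBLAzer FXR-UAS-bla HEK 293T cells, compound plus chenodeoxycholic acid (50 uM final), 16 h at 37 C. CellTiter-Glo added to the same wells after the beta-lactamase read; luminescence read after 30 min at room temperature as viability.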

[17] = molecular target: Vitamin D3 receptor (Homo sapiens) (UniProt P11473); experiment: qHTS assay to identify small molecule agonists of the vitamin D receptor (VDR) signaling pathway (AID 743222; calls by dose curve)
Vitamin D3 receptor (Homo sapiens), sequence (P11473 whole entry, looked up): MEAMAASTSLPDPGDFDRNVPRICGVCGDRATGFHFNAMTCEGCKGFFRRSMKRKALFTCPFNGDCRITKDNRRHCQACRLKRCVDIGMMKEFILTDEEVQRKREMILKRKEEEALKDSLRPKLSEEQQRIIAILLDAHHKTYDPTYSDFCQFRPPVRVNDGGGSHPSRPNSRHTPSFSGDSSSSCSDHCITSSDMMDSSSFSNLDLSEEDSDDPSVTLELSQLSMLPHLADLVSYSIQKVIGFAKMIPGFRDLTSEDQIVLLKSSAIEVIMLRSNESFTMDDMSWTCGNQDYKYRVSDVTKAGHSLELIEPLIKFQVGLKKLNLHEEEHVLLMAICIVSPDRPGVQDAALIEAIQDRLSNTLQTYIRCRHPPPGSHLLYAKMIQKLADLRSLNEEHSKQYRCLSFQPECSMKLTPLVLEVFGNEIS
How it was run: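 VDR-bla cells were plated 4 h at 37C/5% CO2, then exposed to compounds in DMSO for 16 h. After LiveBLAzer B/G FRET substrate addition and 2 h at room temperature, beta-lactamase reporter fluorescence was read.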

[18] = molecular target: Vitamin D3 receptor (Homo sapiens) (UniProt P11473); experiment: qHTS assay to identify small molecule antagonists of the vitamin D receptor (VDR) signaling pathway (AID 743223; active = well fitted inhibition curve with a large enough effect in the signal ratio in the repeat runs, not every such curve was filed as active; the % refers to the signal ratio)
How it was run: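 VDR-bla cells were treated with compound plus 3 nM final 1alpha,25-dihydroxyvitamin D3 for 16 h at 37C. Beta-lactamase reporter read by B/G FRET substrate fluorescence after 2 h at room temperature. qHTS format.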

[19] = molecular target: Peroxisome proliferator-activated receptor delta (Homo sapiens) (UniProt Q03181); experiment: qHTS assay to identify small molecule agonists of the peroxisome proliferator-activated receptor delta (PPARd) signaling pathway (AID 743212; calls by dose curve)
Peroxisome proliferator-activated receptor delta (Homo sapiens), sequence (Q03181 whole entry, looked up): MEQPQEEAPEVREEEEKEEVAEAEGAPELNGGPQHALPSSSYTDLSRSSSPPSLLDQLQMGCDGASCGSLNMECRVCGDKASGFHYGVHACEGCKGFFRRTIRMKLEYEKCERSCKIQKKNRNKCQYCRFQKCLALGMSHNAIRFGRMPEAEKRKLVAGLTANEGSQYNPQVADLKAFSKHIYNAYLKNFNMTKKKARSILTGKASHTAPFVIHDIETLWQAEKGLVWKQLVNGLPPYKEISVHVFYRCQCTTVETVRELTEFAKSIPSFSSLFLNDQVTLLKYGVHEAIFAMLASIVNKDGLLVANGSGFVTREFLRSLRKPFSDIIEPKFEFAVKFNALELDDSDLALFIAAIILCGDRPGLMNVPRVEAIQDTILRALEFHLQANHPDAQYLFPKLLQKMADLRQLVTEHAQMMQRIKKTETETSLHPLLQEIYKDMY
How it was run: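 GeneBLAzer UAS-bla HEK293H cells carrying a PPARδ construct were exposed to compounds at 37 °C. Beta-lactamase activity was read by FRET fluorescence after 2 h at room temperature with LiveBLAzer B/G substrate.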

[20] = molecular target: Peroxisome proliferator-activated receptor delta (Homo sapiens) (UniProt Q03181); experiment: qHTS assay to identify small molecule antagonists of the peroxisome proliferator-activated receptor delta (PPARd) signaling pathway (AID 743215; active = well fitted inhibition curve with a large enough effect in the signal ratio in the repeat runs, not every such curve was filed as active; the % refers to the signal ratio;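 also: cells stimulated with agonist L165041 at 300 nM final during compound exposure; series mostly up to about 62 µM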)
How it was run: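 PPARd UAS-bla HEK293H cells were pre-incubated 5 h at 37 C, then given test compounds in DMSO plus agonist L165041 (300 nM final). After 17 h at 37 C, beta-lactamase FRET substrate was added; fluorescence read after 2 h at room temperature.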

Row | SMILES | Potency [1] | Potency [2] | Potency [3] | Potency [4] | Potency [5] | Potency [6] | Potency [7] | Potency [8] | outcome [9] | outcome [10] | Potency [11] | Potency [12] | outcome [13] | Potency [14] | outcome [15] | Potency [16] | outcome [17] | outcome [18] | Potency [19] | outcome [20]
1 | O=C(OCCOCCOCCOC(=O)c1ccccc1)c1ccccc1 | inactive | inactive | inactive | inactive | inactive | inactive | inactive | inactive | inactive | inactive | inactive | inactive | inactive | inactive | inactive | inactive | inactive | inactive | – | –
2 | CCCCCCCCS | inactive | inactive | inactive | inactive | inactive | inactive | inactive | inactive | inactive | inactive | inactive | inactive | inactive | – | inactive | inactive | inactive | inactive | inactive | inactive
3 | CC1(C)CC(O)CC(C)(C)N1[O] | inactive | inactive | inactive | inactive | inactive | inactive | inactive | inactive | inactive | inactive | inactive | inactive | inactive | inactive | inactive | inactive | inactive | inactive | inactive | inactive
4 | O=C(OC1C[C@H]2CC[C@@H](C1)[N+]21CCCC1)C(O)(c1ccccc1)c1ccccc1 (some centres undefined) | inactive | inactive | inactive | inactive | inactive | inactive | inactive | inactive | inactive | inactive | inactive | inactive | – | inactive | – | inactive | inactive | inactive | inactive | inactive
5 | CCCC(=O)OCCC(C)C | inactive | inactive | inactive | inactive | inactive | inactive | inactive | inactive | inactive | inactive | inactive | – | inactive | – | inactive | inactive | inactive | – | inactive | inactive
6 | CCCC1CCOC(C)S1 (centres undefined) | inactive | inactive | inactive | inactive | inactive | inactive | inactive | inactive | inactive | inactive | inactive | 4.9 µM (active) | – | inactive | – | inactive | inactive | inactive | – | –
7 | Cc1c(N=C=O)cccc1N=C=O | inactive | inactive | inactive | inactive | inactive | inactive | inactive | inactive | inactive | inactive | inactive | – | – | inactive | – | inactive | inactive | inactive | – | –
8 | O=C1c2ccccc2C(=O)C1c1ccc2ccccc2n1 | inactive | 10.8 µM (active) | inactive | inactive | inactive | inactive | – | inactive | inactive | inactive | inactive | – | – | – | – | inactive | inactive | inactive | inactive | –
9 | CCCC(=O)OCc1ccccc1 | inactive | inactive | inactive | inactive | inactive | inactive | inactive | inactive | inactive | inactive | inactive | – | inactive | inactive | inactive | inactive | inactive | – | inactive | inactive
10 | FC1(F)C(F)(F)C(F)(F)C2(F)C(F)(C1(F)F)C(F)(F)C(F)(F)C1(F)C(F)(F)C(F)(F)C(F)(F)C(F)(F)C12F (centres undefined) | inactive | inactive | inactive | inactive | inactive | inactive | inactive | inactive | inactive | inactive | inactive | inactive | – | inactive | – | inactive | inactive | – | inactive | –
11 | CCCc1ccc(OC)cc1 | inactive | inactive | inactive | inactive | inactive | inactive | inactive | inactive | inactive | inactive | inactive | – | – | inactive | – | inactive | inactive | – | inactive | inactive
12 | CCC(C)CCCC(C)(C)O (centres undefined) | inactive | inactive | inactive | inactive | inactive | inactive | inactive | inactive | inactive | inactive | inactive | – | – | inactive | – | inactive | inactive | – | inactive | inactive
13 | CC(COc1ccccc1)NC(C)C(O)c1ccc(O)cc1 (centres undefined) | inactive | inactive | inactive | inactive | inactive | inactive | inactive | inactive | inactive | – | inactive | – | – | inactive | inactive | inactive | inactive | – | inactive | inactive
14 | CC(C)Cc1nccs1 | inactive | inactive | inactive | inactive | inactive | inactive | inactive | inactive | inactive | inactive | inactive | – | inactive | inactive | inactive | inactive | inactive | inactive | inactive | inactive
15 | C=CC(=O)OCCCCCCCCCC | inactive | inactive | inactive | inactive | inactive | inactive | inactive | inactive | inactive | inactive | inactive | inactive | – | inactive | – | inactive | inactive | inactive | – | –
